The record followed here is PubChem BioAssay (NCI).

Structures are written as SMILES. The panel holds about 83,000 compounds, 20% with a hit somewhere; the sample as a whole holds those more often.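 A percent growth of 40 corresponds to 60% growth inhibition; 0 means no net growth; -100 means all cells died. Active threshold: below 10.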 Unmarked numbers belong to inactive results. Activity calls are given as the source filed them.

Holding throughout (assay): NCI-60 one-dose screen, 48 h (100 = growth as untreated, 0 = no growth, -100 = all killed)
Common to all, as to settings: 10 µM

Test [1] has as its system SR leukemia.
The test system of test [2] is RPMI-8226 leukemia.
The test system of test [3] is OVCAR-8 ovarian.
Test [4] concerns OVCAR-5 ovarian.
For test [5], the system named is OVCAR-4 ovarian.
The subject of test [6] is SK-OV-3 ovarian.
Test [7] relates to IGROV1 ovarian.
For test [8], the system named is OVCAR-3 ovarian.
Test [9] has as its system HS 578T breast.
The test system of test [10] is NCI/ADR-RES ovarian.

With `COC1=C[C@@]23CCC(=O)N2CCc2cc4c(cc2[C@H]3[C@H]1OC(=O)C(C)(C)O)OCO4`, the growth in [1] is 96.1%; in test [2] it was 92.3%; in [3], 109%; in test [4], 101%; in [5], 98.6%; in test [6], 120%. The growth in [7] was 103%; in [8], 106%; in [9] it was 98.1%; in test [10], 97.4%.

As to `O=C(Cc1ccc2c(c1)CN(C1CCC(=O)NC1=O)C2=O)NCCc1ccccc1` (stereo not given), the growth in test [1] is 53.5%; in test [2], 45.6%; in test [3], 4.26% (active); in test [4] it was 37.6%; in [5], 10.6%; in [6], 28%. Besides, the growth was 2.99% (active) in test [7], 20.1% in [8], -5.24% (active) in test [9] and 28.4% in test [10].

As for `N#Cc1c(NC(=O)c2ccc(C(F)(F)F)cc2C(F)(F)F)sc2c1CCC(=O)C2`, the growth was -11.3% (active) in test [1]; 2.53% (active) in [2]; -16.9% (active) in test [3]; -62.3% (active) in test [4]; -40.8% (active) in [5]; -22.2% (active) in test [6]. Besides, the growth in test [7] was -3.75% (active); in test [8] it was -59.5% (active); in [9], -5.88% (active); in test [10], 1.12% (active).

Take `O=C(CNc1nc(-c2ccccc2)cs1)Nc1cccc(Cl)c1`: the growth in test [1] was -15% (active); in [2], 26%; in test [3] it was 32.1%; in test [4] it was 40.9%; in test [5], 32.5%; in [6], 37.7%. For the same compound, the growth in test [7] was 29.4%; in [8], 32.2%; in test [9] it was 32.4%; in test [10] it was 19.5%.

For the compound `CCOC(=O)CNC(=O)CN(Cc1ccccc1)C(=O)[C@@]1(C)CCC[C@]2(C)[C@H]3CC4C(C(C)C)=C[C@]3(CC[C@H]21)[C@@H]1C(=O)CCC(=O)[C@H]41`, the growth was 8.03% (active) in test [1]; 19.8% in [2]; 58.3% in test [3]; 97.8% in test [4]; 49.4% in test [5]; 96.6% in test [6]. For the same compound, the growth in test [7] was 18.2%; in [8] it was 61.1%; in test [9], 52.6%; in test [10], 47.9%.

Take `CCCn1c(=O)c2[nH]c(-c3ccc(OCc4nc5ccc(C(F)(F)F)cc5[nH]4)cc3)nc2n(CCC)c1=O`: the growth in test [1] is 24.6%; in test [2] it was 28.1%; in [3] it was -7.74% (active); in test [4], 82.3%; in test [5], 60%; in [6] it was 90.7%. For the same compound, the growth in test [7] is 62.7%; in [8], 52.5%; in test [9] it was 33.4%; in test [10], 55.8%.

With `Cc1ccc(/C=C/C(=O)c2ccc(S(=O)(=O)NCCNc3nc(Nc4ccc(F)cc4)nc(N(C)C)n3)cc2)cc1`, the growth in test [1] was 1.14% (active); in [2], 4.72% (active); in test [3] it was 3.72% (active); in test [4] it was 39.2%; in test [5], 21.8%; in [6] it was 94.7%. For the same compound, the growth is 52.1% in test [7], -55.9% (active) in test [8], 68.8% in [9] and 14.7% in [10].

Turning to `CCCn1c(=O)c2[nH]c(-c3ccc(OCc4nc5ccc(C#N)cc5[nH]4)cc3)nc2n(CCC)c1=O`, the growth in test [1] was 59.5%; in [2] it was 68.9%; in test [3], 66.3%; in test [4] it was 113%; in test [5] it was 78.9%; in test [6], 85.5%. In addition, the growth in [7] was 62.2%; in test [8] it was 68%; in test [9], 40%; in test [10], 97.1%.

Consider `CCOc1ccc(/C=N/NC(=O)Cn2nc(Cc3ccc([N+](=O)[O-])cc3)c3onc(C)c3c2=O)cc1`, for which the growth in test [1] was 62.7%; in [2], 68.9%; in test [3], -16.5% (active); in [4], 43.8%; in [5], -34.8% (active); in test [6], 91.3%. Besides, the growth in test [7] was 27.6%; in test [8], -37.5% (active); in test [9], -7.55% (active); in [10], 19.4%.

With `COc1ccc2cc([C@H](C)C(=O)NCc3ccccc3)ccc2c1`, the growth in test [1] is 29.8%; in test [2] it was 25.1%; in test [3], 32.7%; in test [4], 53.8%; in test [5] it was 53.5%; in test [6], 40.6%. For the same compound, the growth in test [7] was 46.9%; in test [8], 19.9%; in [9], 16.8%; in test [10], -10% (active).

Regarding `CN1CCN(Cc2ccc(C(=O)Nc3cccc(Nc4ccc5c(O)cccc5n4)c3)cc2C(F)(F)F)CC1`, the growth in test [1] is 4.88% (active); in test [2], -10.6% (active); in test [3], -19.5% (active); in test [4], -48.7% (active); in test [5], -13.1% (active); in test [6], -46.6% (active). Moreover, the growth in [7] was -54.6% (active); in test [8] it was -23% (active); in [9] it was -37.5% (active); in [10] it was -0.427% (active).

Consider `O=C(Cc1ccc2c(c1)CN(C1CCC(=O)NC1=O)C2=O)NCc1cccc2ccccc12` (stereo not given), for which the growth in test [1] was 13.6%; in test [2], 18%; in test [3], -3.71% (active); in test [4], -11% (active); in [5], -2.52% (active); in test [6], -7.7% (active). The growth in test [7] is -13.5% (active); in [8] it was -22.3% (active); in test [9], -11.3% (active); in test [10], -18.5% (active).

As to `N#Cc1c(NC(=O)c2ccc(C(F)(F)F)cc2)sc2c1CCC(=O)C2`, the growth in test [1] is 11.3%; in test [2] it was 7.34% (active); in test [3], -32.3% (active); in test [4], -80.6% (active); in [5], -24.6% (active); in test [6], -54.1% (active). Besides, the growth in test [7] was -79.3% (active); in test [8], -92.9% (active); in [9] it was -27.1% (active); in [10] it was -44.8% (active).

On to `O=C(CN1CCN(c2ncnc3c2cnn3-c2ccccc2)CC1)Nc1nncs1`, for which the growth was -28.9% (active) in [1]; -16.6% (active) in [2]; -21.4% (active) in [3]; -4.09% (active) in [4]; 13.6% in [5]; 28.1% in test [6]. The growth was -41.8% (active) in test [7], -55.6% (active) in test [8], 3.92% (active) in test [9] and -32.6% (active) in test [10].

Consider `Cc1ccn2c(C(=O)c3ccc(Br)cc3)cc(-c3cc(-c4ccc(N(C)C)cc4)c(C#N)c(N)n3)c2c1`, for which the growth in test [1] was 64.3%; in [2] it was 83.7%; in [3], 38.2%; in [4] it was 66%; in test [5], 63.3%; in test [6] it was 93.8%. Further, the growth in test [7] is 76.6%; in test [8], 50.2%; in test [9], 70.2%; in [10], 72%.

Consider `CC(=O)c1ccc(Nc2nc(SCCC(C)C)nc(-c3ccc(F)cc3)c2C#N)cc1`, for which the growth is 64.9% in [1]; 81.7% in test [2]; 8.35% (active) in test [3]; 53.4% in [4]; -6.74% (active) in test [5]; 98.7% in [6]. Further, the growth is 16% in test [7], 19% in test [8], 32% in test [9] and 23.9% in test [10].

Regarding `Cc1noc2c(Cc3ccccc3)nn(CC(=O)N/N=C/c3ccc(Br)cc3)c(=O)c12`, the growth is 90.6% in test [1]; 78.6% in test [2]; 9.24% (active) in test [3]; 62.5% in test [4]; -61.9% (active) in test [5]; 43.8% in test [6]. Further, the growth was 53.4% in test [7], -33.6% (active) in test [8], 30.7% in [9] and 58% in test [10].

Consider `COc1ccc(C(=O)/C=C/c2ccc(Cl)c(C(F)(F)F)c2)cc1S(N)(=O)=O`, for which the growth in test [1] was 8.87% (active); in test [2], 2.54% (active); in [3], -73.4% (active); in test [4], -100% (active); in [5] it was -99.7% (active); in test [6], 9.96% (active). The growth in [7] is -91.5% (active); in test [8], -66.5% (active); in test [9], -41.3% (active); in [10] it was -44% (active).

Take `C=C1CCC2C3(C)COC(c4ccccc4F)OC3CCC2(C)C1C/C=C1/C(=O)OCC1O` (stereo not given): the growth in test [1] is 11.6%; in [2] it was 13.4%; in [3], -54.3% (active); in test [4], -42.8% (active); in test [5], 22.2%; in [6] it was 26.3%. The growth was -45.8% (active) in test [7], -79.1% (active) in test [8], -0.635% (active) in [9] and -23% (active) in [10].

For the compound `CN1CCc2c(sc3ncnc(N/N=C/c4ccc5ccccc5c4)c23)C1`, the growth in test [1] is 9.62% (active); in test [2], 42.6%; in [3] it was 78.6%; in [4], 88.6%; in test [5] it was 73.9%; in [6], 96.1%. Moreover, the growth in test [7] is 87.9%; in [8] it was 75%; in test [9] it was 62.3%; in test [10], 76.7%.

As for `CC(=O)Nc1ccc(-c2cn(-c3cccc(C(=O)Nc4cccc(OC(F)(F)F)c4)c3)nn2)cn1`, the growth in [1] was 97.8%; in test [2], 96%; in test [3] it was 57.1%; in test [4], 108%; in [5], 102%; in test [6], 93.9%. In addition, the growth in [7] is 108%; in test [8] it was 110%; in [9], 53.7%; in test [10] it was 97.7%.

`O=c1c2ccccc2nc(COc2ccccc2)n1/N=C/c1ccc(F)cc1`: the growth in [1] was 78.2%; in [2], 71.7%; in test [3], 94.4%; in test [4], 94.2%; in [5] it was 76.9%; in test [6], 114%. Further, the growth is 105% in [7], 114% in [8], 90.5% in test [9] and 90.8% in test [10].

For `CN1C(=O)N(C)C2SC(N/N=C/c3ccccc3F)=NC21` (stereo not given), the growth in test [1] was 16.4%; in [2], 90.9%; in [3] it was 88.4%; in test [4], 86.7%; in [5] it was 92.7%; in test [6], 88%. Besides, the growth is 56.6% in test [7], 6.19% (active) in test [8], 85.6% in [9] and 30.6% in [10].

On to `Cc1ccc(-c2cc(C(=O)N=Nc3c(O)[nH]c4ccc(Br)cc34)c3ccccc3n2)cc1`, for which the growth was 10.4% in [1]; 60.8% in [2]; 56.5% in test [3]; 99.7% in [4]; 71.9% in [5]; 107% in test [6]. For the same compound, the growth in test [7] was 52.9%; in test [8], 79.2%; in test [9], 67.5%; in test [10], 55%.
